# Screening data from PubChem BioAssay.
# POLB inh: blocks human DNA polymerase beta activity. AID 485314. Pol beta primer extension/strand displacement, fluorescence kinetic. 1.3% of 340,000 active. P06746. Potency, µM (titrated, usually from 114 µM), for inactives: at the top dose activity change, negative = inhibition, usual class: inhibitors; note: % is set by controls: 0 for no effect and ±100 for the full control effect
#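 Preincubation: enzyme (10 nM) with compound, 15 min, RT. Reaction: substrate added to 50 nM final. Reads: 0 and 10 min. Analysis: normalized, Hill fit.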
# APEX1 inh: blocks human APE1 abasic DNA cleavage. P27695. recombinant APE1, TAMRA/BHQ-2 abasic DNA cleavage fluorescence. Potency, µM (doses to about 65.8 µM), without a hit: at the top dose activity change, negative = inhibition, actives largely listed as inhibitors. 0.35% of 350,000 active. AID 2517;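 note: plate controls were vehicle for no effect and reference inhibitor for full effect; nearly all actives have a fitted effect of over 55% in size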
# Target sequence (P27695 whole entry, looked up): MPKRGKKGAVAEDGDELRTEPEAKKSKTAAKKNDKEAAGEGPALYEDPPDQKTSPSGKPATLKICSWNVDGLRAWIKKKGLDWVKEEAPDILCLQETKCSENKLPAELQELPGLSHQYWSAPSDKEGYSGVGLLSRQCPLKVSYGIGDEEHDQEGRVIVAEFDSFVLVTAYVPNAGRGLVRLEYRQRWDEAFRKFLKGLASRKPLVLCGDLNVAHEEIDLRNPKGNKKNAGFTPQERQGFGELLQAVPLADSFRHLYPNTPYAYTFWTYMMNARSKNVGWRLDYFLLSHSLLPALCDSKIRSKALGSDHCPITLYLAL
#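 Step 1: APE1 (0.75 nM) with compound, 15 min RT. Step 2: add 50 nM fluorophore/quencher THF duplex. Step 3: three fluorescence reads 60 s apart (525/598 nm); read 3 minus read 1 = reaction progress.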
# POLI inh: inhibitors of human DNA polymerase iota; Q9UNA4; Pol iota fluorescent replication assay, 10 min; Potency, µM (titrated, usually from 115 µM), without a hit: at the highest dose activity, negative = inhibition, actives largely listed as inhibitors; 1% of 390,000 active; AID 588590
#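 Pol iota at 10 nM preincubated 15 min with compounds at room temperature; reaction started with fluorescent substrate, 50 nM final. Fluorescence read kinetically at 0 and 10 min; buffer-only wells as negative control.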
# Pol kappa inh: DNA polymerase kappa (human) inhibition. purified Pol kappa, fluorescent DNA synthesis assay, 10 min. AID 588579. 0.53% of 400,000 active. Q9UBT6. Potency, µM (titrated, usually from 107 µM), for inactives: at the top dose activity, negative = inhibition, usual class: inhibitors; note: % is set by controls: 0 for no effect and ±100 for the full control effect
#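 Activity was followed as the change in fluorescence between reads at 0 and 10 min after starting the reaction with 50 nM substrate. Beforehand, 10 nM polymerase had been preincubated with compound for 15 min at room temperature.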
# POLH inh: DNA polymerase eta (human) inhibition; recombinant Pol eta, fluorescent DNA replication assay; Potency, µM (titrated, usually from 114 µM), for inactives: top-dose activity change, negative = inhibition, actives largely listed as inhibitors; 1.2% of 390,000 active; note: % is set by controls: 0 for no effect and ±100 for the full control effect
#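 Pol eta (10 nM) was preincubated with compounds for 15 min at room temperature, after which fluorescent replication substrate (50 nM final) was added to start the reaction. Fluorescence was read kinetically at 0 and 10 min.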
# L3MBTL1 inh: blocks human L3MBTL1 | Q9Y468 | AlphaScreen L3MBTL1–H3K9me1 peptide binding | Potency, µM (top dose mostly 57.1 µM), for the others: at the highest dose activity, negative = inhibition, most hits filed as inhibitors | 0.66% of 230,000 active; note: % is set by controls: 0 for no effect and ±100 for the full control effect; nearly all actives have a fitted effect of over 60% in size
#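 Read-out is AlphaScreen signal from streptavidin donor and nickel chelate acceptor beads (10 ug/mL final each) bridging L3MBTL1 (50 nM) and biotinylated K9-monomethylated H3(1-15) peptide (75 nM), after 30 min compound exposure at room temperature.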
# * = called active by the depositor; ? = inconclusive; / = no result shown; [ ] = another dose, or the depositor's remark. Sampled rows, rich in hits. Any-hit rate of the full collection: about 2.5%. Calls come from the whole dose curve; as a rule, active = well fitted curve in the direction sought with a large enough effect; inconclusive = small, poorly fitted or top-dose-only effect, or another doubt; inactive = no such curve, though single readings can be large; an effect the other way counts as inactive or inconclusive. Potency is the fitted concentration of half-maximal effect.
SMILES,POLB inh,APEX1 inh,POLI inh,Pol kappa inh,POLH inh,L3MBTL1 inh
Cc1cc(O)ccc1N=Cc1c(C(F)(F)F)[nH][nH]c1=O,14µM*,17%,8.9µM*,-5%,-1%,0%
COC(=O)C[C@H]1c2cc(C(F)(F)F)ccc2S(=O)(=O)N1C(C)C,/,/,35%,11%,/,/
O=C(Cc1ccccc1)N/N=C/c1ccc(OCC(=O)Nc2ccccc2)cc1,28µM*,?,-11%,-9%,?,6%
CCOCCCn1c(=N)c(C(N)=S)cc2c(=O)n3cccc(C)c3nc21,-23%,13%,?,0%,-5%,-5%
CC(=O)Nc1cccc(NC(=O)CCn2cnc3cc(C)c(C)cc32)c1,25µM*,1%,?,-32%,?,-5%
Cc1cc([N+](=O)[O-])cc(/C=N\NC(=O)C2COc3ccccc3O2)c1O (configuration not stated),2%,0%,59%,1%,-17%,25µM*
COCCNC(=O)[C@H](C)/C=C/C(NC(=O)OCc1ccccc1)c1ccc(C(=O)OC)cc1 (some centres not stated),/,11%,/,/,/,/
COc1ccc(C(CC(=O)Nc2cccc(C)c2C)N2Cc3ccccc3C2=O)cc1 (configuration not stated),0%,/,-3%,-4%,-7%,/
COCC(C)N1C(=O)Cc2c1nc(N)c1c(N)nc(N3CCN(c4ccccc4F)CC3)c(C#N)c21 (configuration not stated),19%,?,18µM*,-16%,-21%,/
CC1(C)[C@@H](OC(=O)CCC(=O)O)CC[C@@]2(C)[C@H]1CC[C@@]1(C)[C@H]2C(=O)C=C2[C@H]3C[C@](C)(C(=O)O)CC[C@]3(C)CC[C@@]21C,/,/,/,-3%[19.4 µM],/,/
O=S(=O)(c1ccc(-c2nnco2)cc1)N1CCCCC1,1%,-3%,-5%,-1%,-19%,/
CCOC(=O)N1CCc2c(sc3c2C(=O)NC(c2ccc(N(C)C)cc2)N3)C1 (configuration not stated),?,/,10%,-16%,-3%,/
Cc1cccc(C)c1NC(=O)Cc1cccs1,40µM*,-25%,?,-14%,?,1%
Cc1cc(Cl)ccc1OCC(=O)Nc1c(Cl)ccc2nsnc12,11%,/,-18%,-7%,-4%,/
COc1cccc(CNC(=O)c2ccc(CNS(=O)(=O)c3ccc(C)cc3)cc2)c1,2%,/,-14%,-9%[60.1 µM],?,/
CC(NC(=O)COc1ccc(/C=N/NC(=O)C(=O)Nc2ccccc2Br)cc1)c1ccccc1 (configuration not stated),32µM*,-5%,?,9%,?,4%
Cc1ccc2c(=O)cc(C(=O)Nc3nc4ccc(Cl)cc4s3)oc2c1,-1%,/,5%,3%,2%,/
COc1ccc(Cl)cc1NC(=O)CCn1nc(C)cc1C,32µM*,/,?,-29%,-15%,/
CCSc1nc(O)cc(=O)[nH]1,47%,-5%,-26%,-4%,?,/
N=C1/C(=C\c2ccc(SCc3ccccc3)o2)C(=O)N=C2SC(CC(=O)N3CCOCC3)=NN12,?,-8%,10µM*,?,56µM*,/
COc1cccc(CNC(=O)CSc2nnc(C)c3c(C)n(-c4ccccc4)nc23)c1OC,-13%,/,2%,-6%,-3%,/
CCCCNC(=O)[C@@H]1CC=C[C@@H]2CCN(CCCC)C(=O)[C@@H]21,/,/,4%,-22%,/,/
CCOc1ccc(NC(=O)CCS(=O)(=O)c2ccc(Br)s2)cc1,28µM*,/,8%,-28%,?,/
COc1ccc(CCNC(=O)c2ccc(Cn3c(=O)[nH]c4cc(OC)c(OC)cc4c3=O)cc2)cc1OC,22%,/,-7%,5%,-2%,/
